The panel holds about 79,000 compounds, 15% with a hit somewhere; the sample as a whole holds those more often. Unmarked numbers belong to inactive results. Active and inactive are the calls of the source. No stated cut-off is given here; in the data, active means growth inhibition above about 70%; inactive means the rest.
Legend:
[1] = NCI Yeast Anticancer Drug Screen. Data for the rad50 strain (AID 155);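 further: 0% = growth of vehicle-only cultures of the same strain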; conditions: S. cerevisiae rad50 strain growth inhibition, active compounds read high
Procedure, shortened: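 A DNA repair-deficient yeast mutant serves as the test organism; compound-induced growth inhibition is calculated against vehicle-treated cells.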

[2] = NCI Yeast Anticancer Drug Screen. Data for the mec2-1 strain (AID 157); conditions: S. cerevisiae mec2-1 strain, active compounds read high
Procedure, shortened: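 Growth inhibition is read against vehicle-treated controls after compound exposure of the mec2-1 yeast strain, which is defective in DNA damage repair or cell cycle control.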

[3] = NCI Yeast Anticancer Drug Screen. Data for the sgs1 mgt1 strain (AID 161);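 further: 0% = growth of cultures given vehicle only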; conditions: S. cerevisiae sgs1 mgt1 strain, active compounds read high
Procedure, shortened: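 Percent growth inhibition was derived by comparing compound-exposed mutant yeast with vehicle-exposed cultures. The strain carries alterations in DNA damage repair.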

[4] = NCI Yeast Anticancer Drug Screen. Data for the cln2 rad14 strain (AID 165);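 further: 0% = growth equal to vehicle treated cultures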; conditions: S. cerevisiae cln2 rad14 strain, active compounds read high
Procedure, shortened: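 Growth inhibition, relative to vehicle-treated controls, is the read-out. The test organism is a yeast strain with defined genetic alterations, cln2 rad14.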

[5] = NCI Yeast Anticancer Drug Screen. Data for the bub3 strain (AID 167); conditions: S. cerevisiae bub3 mutant strain, active compounds read high
Procedure, shortened: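 Inhibition values come from growth of compound-treated mutant yeast normalised to vehicle-treated controls.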

[6] = NCI Yeast Anticancer Drug Screen. Data for the mlh1 rad18 strain (AID 175); conditions: S. cerevisiae mlh1 rad18 strain growth inhibition, active compounds read high
Procedure, shortened: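 Cells of a genetically altered yeast strain, deficient in DNA damage repair, were treated with compound. Their growth was then compared with that of vehicle-treated cultures to give inhibition.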

[7] = at 5.0 µM (retest, dose inferred, filed as 0.5)
[8] = at 50.0 µM (retest, dose inferred, filed as 5.0)

| Compound | growth inhibition [1, 7] | growth inhibition [1, 8] | growth inhibition ([1]; at 50.0 µM) | growth inhibition [2, 7] | growth inhibition [2, 8] | growth inhibition ([2]; at 50.0 µM) | growth inhibition [3, 7] | growth inhibition [3, 8] | growth inhibition ([3]; at 50.0 µM) | growth inhibition [4, 7] | growth inhibition [4, 8] | growth inhibition ([4]; at 50.0 µM) | growth inhibition [5, 7] | growth inhibition [5, 8] | growth inhibition ([5]; at 50.0 µM) | growth inhibition [6, 7] | growth inhibition [6, 8] | growth inhibition ([6]; at 50.0 µM) |
| --- | --- | --- | --- | --- | --- | --- | --- | --- | --- | --- | --- | --- | --- | --- | --- | --- | --- | --- |
| CCCCCC1OC(CCCCC)OC(CCCCC)O1 (stereo not given) | -10% | 33% | 10.2% | 13% | -19% | 6.6% | 0% | 7% | 16.3% | 4% | 3% | 8.25% | -12% | 20% | -13.9% | -8% | -3% | 11.7% |
| Fc1ccc(NC(=S)SCc2ccccc2)cc1 | 4% | 16% | 68.3% | -2% | 18% | 53.6% | 2% | 19% | 76.8% (active) | -7% | 1% | 28.9% | -4% | 34% | 45.5% | 0% | 15% | 78.2% (active) |
| CCN(CCN1C(=O)C2CCCCC2C1=O)c1ccc(N=O)c(C)c1 (stereo not given) | 71% (active) | 97% (active) | 98.8% (active) | 66% | 99% (active) | 98.8% (active) | 28% | 99% (active) | 97.9% (active) | 23% | 96% (active) | 88.6% (active) | 48% | 98% (active) | 99.1% (active) | 72% (active) | 97% (active) | 97.5% (active) |
| Oc1cc(Br)cc2cc(Br)cnc12 | 92% (active) | 98% (active) | 84.4% (active) | 89% (active) | 98% (active) | 89.5% (active) | 95% (active) | 98% (active) | 80.5% (active) | 96% (active) | 96% (active) | 84.8% (active) | 92% (active) | 97% (active) | 85.5% (active) | 96% (active) | 98% (active) | 78.3% (active) |
| FC(F)(F)c1ccccc1NC(=S)SCc1ccc(Cl)cc1 | 3% | 53% | 97% (active) | -2% | 95% (active) | 97.2% (active) | 1% | 94% (active) | 99.2% (active) | -3% | 69% | 98.5% (active) | 14% | 90% (active) | 97.4% (active) | -3% | 83% (active) | 99.2% (active) |
| O=C1c2ccccc2SCC12OC2c1ccc(Cl)cc1 (stereo not given) | 9% | 85% (active) | 95% (active) | 4% | 88% (active) | 93.5% (active) | 16% | 92% (active) | 95.5% (active) | 1% | 87% (active) | 92% (active) | 21% | 91% (active) | 94.9% (active) | 12% | 91% (active) | 95.1% (active) |
| O=C(CCC(O)(c1ccccc1)c1ccccc1)c1ccccc1 | -4% | 97% (active) | 65.8% | -13% | 98% (active) | -11.9% | -11% | 98% (active) | 13.2% | -89% | 99% (active) | -27.2% | -9% | 46% | 4.9% | -3% | 98% (active) | 70.5% (active) |
| CCOC(=O)c1c(O)c(C)c(=O)n2c1[nH]c1cc(C)c(C)cc12 | -1% | 12% | -6.75% | 10% | 33% | -6.85% | 12% | 29% | -6.5% | -4% | 2% | -21.3% | -6% | 14% | -43.9% | -4% | 38% | -10.6% |
| O=C1/C(=C/c2ccccc2)CNC/C1=C\c1ccccc1 | -11% | 98% (active) | 98.7% (active) | 26% | 97% (active) | 99.3% (active) | -7% | 96% (active) | 95.2% (active) | 10% | 98% (active) | 92.5% (active) | 6% | 98% (active) | 94.2% (active) | -4% | 98% (active) | 99.2% (active) |
| S=C(Nc1ccccn1)c1ccccn1 | -3% | 9% | 23.9% | 6% | 21% | 50.3% | 2% | 43% | 69% | -11% | -7% | 18.6% | 3% | 33% | 55.8% | 3% | 46% | 51.4% |
